By AC50 is commonly meant the concentration at which the activity in the assay is half-maximal.

For part of these data: Potency and affinity values are given separately. Calls of active or inactive are those of the source.

17 compounds from PubChem BioAssay (NCATS) can be followed below.

For experiment [1] the following is noted: Ebola virus entry assay, green fluorescence channel.
The conditions of experiment [2]: Ebola virus entry assay, blue channel fluorescence.
For experiment [3] the following is noted: Ebola virus entry assay, green fluorescence channel. This is another data set of the same source.
The conditions of experiment [4]: Ebola virus entry assay, ratio channel readout.
For experiment [5] the following is noted: Ebola virus entry assay, blue channel fluorescence. This is another data set of the same source.
The conditions of experiment [6]: Ebola virus entry assay, green channel fluorescence.
For experiment [7] the following is noted: Ebola virus entry assay, blue channel fluorescence. This is another data set of the same source.
For experiment [8] the following is noted: Ebola virus entry assay, reporter ratio channel; AC50: Channel type: primary unless noted; outcome: Channel type: primary unless noted.
For experiment [9] the following is noted: Ebola virus entry assay, blue channel (ratio component).
For experiment [10] the following is noted: Ebola virus entry cell assay, ratio channel.
For experiment [11] the following is noted: Ebola virus entry reporter assay, green channel fluorescence.
The conditions of experiment [12]: Ebola virus entry assay, ratio channel.
A short description of experiment [13]: Immunotoxin (HA22) sensitization/mitigation study. Vehicle arm (PBS) (AID 1159510). Note: potency is the fitted concentration of half-maximal effect. Conditions: cancer cells viability with PBS vehicle (HA22 study); series mostly up to 46.1 µM.
Experiment [14] is described as follows: Immunotoxin (SS1P) sensitization/mitigation study. Vehicle arm (DMEM) (AID 1159513). Note: potency is the fitted concentration of half-maximal effect. Conditions: cell viability with vehicle (DMEM); series mostly up to 46.1 µM.
A short description of experiment [15]: qHTS profiling of the MIPE4 collection as inhibitors of Plasmodium falciparum (3D7) proliferation (AID 743344).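 Note: scaled between DMSO vehicle wells and 0.29 µM artemisinin as full inhibition.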 Conditions: P. falciparum 3D7 in erythrocytes, SYBR Green DNA fluorescence, 72 h; at 28.5 µM (top of the series) unless noted. A digest of the protocol: (§1)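 Erythrocytes infected with P. falciparum (0.3% parasitemia, 2.5% hematocrit) incubated with compounds 72 h at 37 C, 5% CO2. Lysis with saponin/Triton buffer containing SYBR Green I, overnight at room temperature in the dark; DNA fluorescence (485/535 nm) normalised to 0.29 uM artemisinin and DMSO.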

Experiment [16] can be described thus: qHTS profiling of the MIPE4 collection as inhibitors of Plasmodium falciparum (DD2) proliferation (AID 743345). Conditions: P. falciparum Dd2 in erythrocytes, SYBR Green DNA, 72 h; at 28.5 µM (top of the series) unless noted. A digest of the protocol:
as §1
Background: qHTS replaces the single test concentration by a dilution series.

The nature of experiment [17]: qHTS profiling of the MIPE4 collection as inhibitors of Plasmodium falciparum (DD2) proliferation (Rep 2) (AID 743346). Conditions: P. falciparum Dd2 in erythrocytes, SYBR Green DNA, 72 h; at 28.5 µM (top of the series) unless noted. A digest of the protocol: as §1
Throughout, for efficacy: 0% is about no effect.

As to `c1cnc2cc3c(cc2n1)C1CNCC3C1`, in [1], the efficacy is -29.9% (inactive). Further, the compound was classed as inactive in experiment [2], in [3], in experiment [4], in experiment [5], in experiment [6] and in [7]. Also, the outcome in [8], in [9] and in [10] was inactive.

`O=C1N=C(O)CN1/N=C/c1ccc(-c2ccc([N+](=O)[O-])cc2)o1`: the efficacy in experiment [1] is 24% (inactive). The outcome in [2], in experiment [3], in experiment [4], in experiment [5], in [6] and in experiment [7] was inactive. Further, the result in experiment [8], in [9] and in [10] was inactive.

With `CC(=O)OCC(CCn1cnc2cnc(N)nc21)COC(C)=O`, in [1], the efficacy was 17.3% (inactive). Besides, the call in [2], in [3], in [4], in experiment [5], in experiment [6] and in experiment [7] was inactive. Also, the outcome in [8], in experiment [9] and in experiment [10] was inactive.

As to `Nc1cc(-c2ccncc2)c[nH]c1=O`, the efficacy in experiment [1] is 26.8% (inactive). The compound was called inactive in experiment [2], in experiment [3], in experiment [4], in [5], in experiment [6] and in experiment [7]. In addition, the result in [8], in experiment [9], in experiment [11] and in [10] was inactive.

As for `Cc1onc(-c2ccccc2Cl)c1C(=O)N[C@@H]1C(=O)N2[C@@H]1SC(C)(C)[C@@H]2C(=O)O`, the efficacy in experiment [1] is 13.5% (inactive). In addition, the outcome in [2], in experiment [3], in experiment [4], in experiment [5], in experiment [6] and in experiment [7] was inactive. The result in experiment [8], in experiment [9] and in experiment [10] was inactive.

With `CCN(C(C)=O)c1cccc(-c2ccnc3c(C#N)cnn23)c1`, the efficacy in experiment [1] was 22.6% (inactive). Also, the compound was called inactive in [2], in experiment [3], in experiment [4], in [5], in [6] and in [7]. Moreover, the outcome in experiment [8], in experiment [9] and in [10] was inactive.

Take `NC12CC3CC(CC(C3)C1)C2`: in experiment [1], the efficacy is 15% (inactive). Besides, the compound was called inactive in [2], in experiment [3], in [4], in experiment [5], in [6] and in experiment [7]. Moreover, the outcome in experiment [8], in experiment [9], in [11] and in [10] was inactive.

With `Cc1ccc(-c2cc(C(F)(F)F)nn2-c2ccc(S(N)(=O)=O)cc2)cc1`, in experiment [1], the efficacy was 26.9% (inactive). In addition, the call in experiment [2], in experiment [3], in experiment [4] and in [12] was inactive. Further, the AC50 in [5] is 39.8 µM (active); in [8], 39.8 µM (active); in [10] it was 11.2 µM (active). In addition, the Potency in [13] was 48.1 µM (active); in experiment [14], 38.2 µM (active).

As to `O=C1NC(=O)C(c2ccccc2)(c2ccccc2)N1`, in experiment [1], the efficacy is 9.61% (inactive). The result in experiment [2], in [3], in [4], in experiment [5], in experiment [6] and in [7] was inactive. The outcome in experiment [8], in experiment [9], in experiment [11] and in experiment [10] was inactive.

Regarding `COC(=O)N[C@H](C(=O)N[C@@H](Cc1ccccc1)[C@@H](O)CN(Cc1ccc(-c2ccccn2)cc1)NC(=O)[C@@H](NC(=O)OC)C(C)(C)C)C(C)(C)C`, the efficacy in experiment [1] was 21.7% (inactive). Also, the call in experiment [2], in experiment [3], in experiment [4], in experiment [5], in experiment [6] and in experiment [7] was inactive. Further, the outcome in experiment [8], in experiment [9] and in experiment [10] was inactive.

`CO[C@]12CC[C@@]3(C[C@@H]1[C@](C)(O)C(C)(C)C)[C@@H]1Cc4ccc(O)c5c4[C@@]3(CCN1CC1CC1)[C@H]2O5`: in experiment [15], the parasite growth, % of DMSO control stood at 5.19% [at 57.2 µM]. In addition, the parasite growth remaining, % of DMSO control (lower = more inhibition) in experiment [16] worked out at 6.03% [at 57.2 µM]. In experiment [1], the efficacy is -151% (inactive). Also, the compound was classed as inactive in experiment [2], in [3], in experiment [4] and in experiment [10]. The AC50 is 5.62 µM (active) in experiment [5], 3.16 µM (active) in [12] and 3.16 µM (active) in experiment [8].

For the compound `CC(C)n1c(/C=C/[C@@H](O)C[C@@H](O)CC(=O)O)c(-c2ccc(F)cc2)c2ccccc21`, in experiment [1], the efficacy is 14.5% (inactive). Also, the outcome in [2], in experiment [3], in [4], in experiment [5], in experiment [6] and in experiment [7] was inactive. Moreover, the result in [8], in experiment [9], in experiment [11] and in experiment [10] was inactive.

With `O=P1(NCCCl)OCCCN1CCCl` (stereo not given), in [15], the parasite growth, % of DMSO control was 62.8%. Also, the parasite growth remaining, % of DMSO control (lower = more inhibition) in experiment [16] was 97.2%. Moreover, in experiment [17], the parasite growth, % of control (lower = inhibition) turned out to be 110%. Moreover, the efficacy in experiment [1] is 14.4% (inactive). The result in [2], in experiment [3], in experiment [4], in experiment [5], in experiment [6] and in [7] was inactive. For the same compound, the outcome in experiment [8], in experiment [9], in experiment [11] and in [10] was inactive.

In the case of `CCC(=O)O[C@H]1[C@H](O[C@@H]2[C@@H](C)[C@H](O[C@H]3C[C@@](C)(OC)[C@@H](O)[C@H](C)O3)[C@@H](C)C(=O)O[C@H](CC)[C@@](C)(O)[C@H](O)[C@@H](C)C(=O)[C@H](C)C[C@@]2(C)O)O[C@H](C)C[C@@H]1N(C)C`, the efficacy in experiment [1] is 131% (inactive). In addition, the compound was classed as inactive in experiment [2], in experiment [3], in experiment [4] and in experiment [10]. Further, the AC50 is 14.1 µM (active) in [5], 11.2 µM (active) in experiment [12] and 11.2 µM (active) in experiment [8].

Turning to `CC[C@@H](CO)NCCN[C@@H](CC)CO`, the efficacy in [1] is -17.1% (inactive). For the same compound, the call in [2], in [3], in experiment [4], in experiment [5], in [6] and in experiment [7] was inactive. For the same compound, the outcome in experiment [8], in [9], in experiment [11] and in experiment [10] was inactive.

`COC(=O)C(c1ccccc1Cl)N1CCc2sccc2C1` (stereo not given): in experiment [1], the efficacy is 27.9% (inactive). Moreover, the result in experiment [2], in [3], in experiment [4], in [5], in experiment [6] and in [7] was inactive. Also, the result in [8], in experiment [9] and in experiment [10] was inactive.

`Cc1c(OCC(F)(F)F)ccnc1CS(=O)c1nc2ccccc2[nH]1` (stereo not given) registered a parasite growth, % of DMSO control in experiment [15] of 56.6%. Moreover, the parasite growth remaining, % of DMSO control (lower = more inhibition) in experiment [16] amounted to 83.1%. In [1], the efficacy is 18.5% (inactive). Further, the compound was called inactive in [2], in experiment [3], in experiment [4], in experiment [5], in experiment [6] and in experiment [7]. Moreover, the outcome in [8], in experiment [9], in experiment [11] and in [10] was inactive.
